For 30 molecules, outcome results are on record in PubChem BioAssay AID743363 (Broad Institute, 2014).

Molecules are shown by their SMILES. Active and inactive are the calls of the source. The rule behind the calls is not given here.

This assay can be described thus: BioD-coupled fluorescence displacement counter-assay – biochemical, dry powder samples, counter-screen, dose response (AID 743363). As to conditions: FL-DTB/streptavidin fluorescence displacement counter-screen; series mostly up to 10 µM.
For `CC(=O)c1ccc(N2CCN(C(=O)c3ccc4snnc4c3)CC2)cc1`, the result was inactive.
In the case of `CC(C)NC(=O)N1CC[C@@H]2[C@@H](CO)N(C)c3ccc(-c4ccc(F)cc4)cc3[C@@H]21` it was “inactive”.
The result for `CNC(=O)c1ccc(N2CCN(C(=O)c3ccc4c(c3)OCO4)CC2)cc1` reads “inactive”; that for `CC(=O)c1ccc(N2CC3(CN(C(=O)c4ccc5c(c4)OCO5)C3)C2)cc1`, “inactive”; that for `O=C(c1ccc2c(c1)OCO2)N1CCN(c2ccc(C(F)(F)F)cc2)CC1`, “inactive”.
In the case of `COc1ccc(NC(=O)N2CC[C@@H]3[C@@H](CO)N(C)c4ccc(-c5ccc(F)cc5)cc4[C@@H]32)cc1` it was “inactive”.
On to `CC(=O)c1ccc(N2CCN(C(=O)c3ccc4c(c3)OCO4)CC2)cc1`, for which the outcome was inactive.
As to `O=C(c1ccc2c(c1)OCO2)N1CCN(c2ccc(S(=O)(=O)C(F)(F)F)cc2)CC1`, the result was inactive.
As to `CC(=O)c1ccc(N2CCN(C(=O)c3ccc4c(c3)OC(F)(F)O4)CC2)cc1`, the result was inactive.
As to `O=C(c1ccc2c(c1)OCO2)N1CCN(c2ccc(S(=O)(=O)C(F)F)cc2)CC1`, the molecule was called inactive.
Consider `CN1c2ccc(-c3cccc(F)c3)cc2[C@H]2[C@H](CCN2C(=O)Cc2cccnc2)[C@H]1CO`, for which the outcome was inactive.
Regarding `CC(=O)c1ccc(N2CCN(C(=O)c3ccc4c(c3)OC(C)(C)O4)CC2)cc1`, the outcome was inactive.
For the molecule `CCC(=O)N1CC[C@@H]2[C@@H](CO)N(C)c3ccc(-c4ccc(F)cc4)cc3[C@@H]21`, the molecule was called inactive.
In the case of `CN1c2ccc(-c3cccc(F)c3)cc2[C@@H]2[C@@H](CCN2C(=O)c2ccc3c(c2)OCO3)[C@H]1CO` it was “inactive”; in that of `CC(=O)c1ccc(N2CCN(C(=O)c3ccc4c(c3C)OCO4)CC2)cc1`, “inactive”; in that of `COc1ccccc1NC(=O)N1CC[C@@H]2[C@@H](CO)N(C)c3ccc(-c4ccc(F)cc4)cc3[C@@H]21`, “inactive”.
Turning to `CN1c2ccc(-c3ccc(F)cc3)cc2[C@H]2[C@H](CCN2C(=O)Nc2cc(F)ccc2F)[C@H]1CO`, the molecule was classed as inactive.
In the case of `COc1ccc(C(=O)N2CCN(c3ccc(C(C)=O)cc3)CC2)cc1OC` it was “inactive”.
Turning to `COc1cccc(NC(=O)N2CC[C@@H]3[C@@H](CO)N(C)c4ccc(-c5cccc(F)c5)cc4[C@@H]32)c1`, the molecule was classed as inactive.
In the case of `CN1c2ccc(-c3ccc(F)cc3)cc2[C@H]2[C@H](CCN2C(=O)Cc2ccccn2)[C@H]1CO` it was “inactive”; in that of `CC(=O)c1ccc(N2CCCN(C(=O)c3ccc4c(c3)OCO4)CC2)cc1`, “inactive”; in that of `CC(=O)c1ccc(N2CCN(C(=O)c3ccc4c(c3)OCO4)[C@H](C)C2)cc1`, “inactive”.
The result for `COC(=O)CCCCCCC(=O)N1CC[C@@H]2[C@@H](CO)N(C)c3ccc(-c4cccc(F)c4)cc3[C@@H]21` reads “inactive”; that for `CC(=O)c1ccc(N2CCN(C(=O)c3cc(Cl)c4c(c3)OCO4)CC2)cc1`, “inactive”; that for `CC(=O)c1ccc(N2CCN(C(=O)c3cc4c(cc3C)OCO4)CC2)cc1`, “inactive”.
The result for `COCC(=O)N1CC[C@@H]2[C@@H](CO)N(C)c3ccc(-c4cccc(F)c4)cc3[C@@H]21` reads “inactive”; that for `CN1c2ccc(-c3cccc(F)c3)cc2[C@H]2[C@H](CCN2C(=O)Cc2ccccc2)[C@H]1CO`, “inactive”; that for `CN1c2ccc(-c3cccc(F)c3)cc2[C@H]2[C@H](CCN2C(=O)CCCCCCN)[C@H]1CO`, “inactive”.
For `COC(=O)c1ccc(N2CCN(C(=O)c3ccc4c(c3)OCO4)CC2)cc1`, the outcome was inactive.
With `CNS(=O)(=O)c1ccc(N2CCN(C(=O)c3ccc4c(c3)OCO4)CC2)cc1`, the outcome was inactive.
